Screens from PubChem.
APEX1 inh = qHTS Assay for Inhibitors of the Human Apurinic/apyrimidinic Endonuclease 1 (APE1) | actives 0.35% (n = 350,000) | Potency, µM (highest dose often 65.8 µM), for the others: top-dose activity change, negative = inhibition, most hits filed as inhibitors | DNA repair nuclease/redox regulator APEX1 (Homo sapiens), P27695 | recombinant APE1, TAMRA/BHQ-2 abasic DNA cleavage fluorescence;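 note: plate controls were vehicle for no effect and reference inhibitor for full effect; nearly all actives have a fitted effect of over 55% in size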
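APE1 at 0.75 nM preincubated 15 min at room temperature with compound. Reaction then started with 50 nM double-stranded THF-abasic substrate labelled with TAMRA/BHQ-2, and 525/598 nm fluorescence read kinetically. Activity taken as third-minus-first read difference, normalized to DMSO and NSC13755 controls.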
KAT2A inh = qHTS Assay for Inhibitors of GCN5L2; GCN5L2 HAT assay, ThioGlo1 CoA-SH fluorescence; Potency, µM (series often up to 58.9 µM), for the others: top-dose activity change, negative = inhibition, most hits filed as inhibitors; actives 0.21% (n = 390,000); AID 504327, 2011
Target sequence (Q92830 whole entry, looked up): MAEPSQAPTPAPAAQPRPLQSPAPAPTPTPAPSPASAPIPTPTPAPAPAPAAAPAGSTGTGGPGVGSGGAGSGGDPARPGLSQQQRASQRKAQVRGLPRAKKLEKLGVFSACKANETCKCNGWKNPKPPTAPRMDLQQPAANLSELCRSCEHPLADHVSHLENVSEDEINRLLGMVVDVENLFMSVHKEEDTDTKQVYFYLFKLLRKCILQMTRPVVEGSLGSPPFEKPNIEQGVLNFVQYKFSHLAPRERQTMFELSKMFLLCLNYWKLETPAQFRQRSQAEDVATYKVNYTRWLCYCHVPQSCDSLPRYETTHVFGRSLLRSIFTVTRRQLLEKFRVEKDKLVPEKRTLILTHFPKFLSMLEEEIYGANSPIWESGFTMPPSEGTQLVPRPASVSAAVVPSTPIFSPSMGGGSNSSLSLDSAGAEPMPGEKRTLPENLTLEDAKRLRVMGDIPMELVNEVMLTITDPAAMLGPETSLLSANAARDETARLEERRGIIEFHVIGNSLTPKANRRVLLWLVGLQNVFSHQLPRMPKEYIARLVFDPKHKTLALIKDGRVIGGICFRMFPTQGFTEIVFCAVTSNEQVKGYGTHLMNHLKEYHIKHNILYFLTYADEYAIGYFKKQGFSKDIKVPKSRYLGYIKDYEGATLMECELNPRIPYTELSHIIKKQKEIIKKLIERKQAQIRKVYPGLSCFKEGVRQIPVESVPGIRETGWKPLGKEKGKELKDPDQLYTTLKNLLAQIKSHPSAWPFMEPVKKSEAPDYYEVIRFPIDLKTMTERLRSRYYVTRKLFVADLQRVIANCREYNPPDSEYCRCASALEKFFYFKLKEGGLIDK
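Compounds, pin-transferred from DMSO stocks, meet 20nM GCN5L2 for 15 min before the reaction begins with H3(1-25) peptide (75uM) and acetyl-CoA (70uM). Thiol-reactive ThioGlo1 reports CoA release over 20 min at room temperature.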
BLM inh = qHTS Assay for Inhibitors of Bloom's syndrome helicase (BLM). Potency, µM (titrated, usually from 56.1 µM), for inactives: at the top dose activity change, negative = inhibition, actives largely listed as inhibitors. actives 0.2% (n = 350,000). recombinant BLM DNA unwinding, fluorescence dequenching. AID 2528, 2010;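 note: plate controls were vehicle for no effect and no enzyme for full effect; nearly all actives have a fitted effect of over 35% in size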
TDP1 inh = qHTS Assay for Inhibitors of Tyrosyl-DNA Phosphodiesterase (TDP1); Tyrosyl-DNA phosphodiesterase 1 (Homo sapiens), Q9NUW8; recombinant TDP1, AlphaScreen DNA substrate cleavage; Potency, µM (titrated, usually from 130 µM), inactives show at the top dose activity change, negative = inhibition, most hits filed as inhibitors; actives 0.28% (n = 350,000); AID 485290, 2010; note: nearly all actives have a fitted effect of over 40% in size
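Recombinant E. coli-expressed Tdp1 (1 nM) preincubated with compound 15 min at RT, then 5'-biotin/3'-phosphotyrosine-FITC DNA substrate (15 nM) added for 5 min. AlphaScreen beads (10 ug/ml) added, 10 min RT; tyrosine-FITC cleavage read as signal loss.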
RECQ1 inh-1 = qHTS Assay for Inhibitors of RecQ-Like Dna Helicase 1 (RECQ1) | ATP-dependent DNA helicase Q1 (Homo sapiens), P46063 | RECQ1 DNA unwinding, red fluorescence kinetic read | Potency, µM (top dose mostly 57.3 µM), without a hit: at the top dose activity, negative = inhibition, most hits filed as inhibitors | actives 0.54% (n = 240,000);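 note: plate controls were vehicle for no effect and no enzyme for full effect; nearly all actives have a fitted effect of over 30% in size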
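RECQ1T1 50 nM; forked duplex (20 bp + 30-nt ss tails) 200 nM, ATP 2 mM final; pH 8.0, 2 mM MgCl2, 2.5 ug/ml poly(dI-dC); 15 min compound preincubation; discontinuous kinetic read over 2 h at RT.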
RECQ1 inh conf = Confirmation qHTS Assay for Inhibitors of RecQ-Like Dna Helicase 1 (RECQ1); shares compounds with RECQ1 inh-1; RECQ1 helicase DNA unwinding, fluorescence; Potency, µM (top dose mostly 229 µM), without a hit: top-dose activity change, negative = inhibition, hits mostly inhibitors; actives 28% (n = 610); note: nearly all actives have a fitted effect of over 45% in size
RECQ1 ADP FP = Counterscreen for RECQ1 Inhibitors: ADP Fluorescence Polarization Displacement Assay; shares compounds with RECQ1 inh-1; ADP fluorescence polarization displacement counterscreen; Potency, µM (top dose mostly 228 µM), inactives show at the top dose activity change, negative = inhibition, hits mostly inhibitors; actives 27% (n = 530); AID 2711, 2010; note: nearly all actives have a fitted effect of over 45% in size
RECQ1 inh-2 = Confirmation qHTS Assay for Inhibitors of RecQ-Like Dna Helicase 1 (RECQ1) - Round 2 Cherry Picks | recombinant RECQ1 DNA unwinding, red fluorescence | shares compounds with RECQ1 inh-1 | AID 504841, 2011 | actives 15% (n = 1,100) | Potency, µM (titrated, usually from 119 µM), inactives show at the highest dose activity, negative = inhibition, most hits filed as inhibitors; note: nearly all actives have a fitted effect of over 50% in size
Numbers without * were called inactive; i = inactive; ? = inconclusive; / = no result given; [ ] = remark or other dose. Rows were chosen to be rich in hits. Some 0.87% of all compounds tested hit in one or more screens of this group. Calls come from the whole dose curve; as a rule, active = well fitted curve in the direction sought with a large enough effect; inconclusive = small, poorly fitted or top-dose-only effect, or another doubt; inactive = no such curve, though single readings can be large; an effect the other way counts as inactive or inconclusive. Unless noted, % is set by controls: 0 for no effect and ±100 for the full control effect; potency is the fitted concentration of half-maximal effect.

SMILES	APEX1 inh	KAT2A inh	BLM inh	TDP1 inh	RECQ1 inh-1	RECQ1 inh conf	RECQ1 ADP FP	RECQ1 inh-2
c1ccc2c(c1)CCN(C1=Nc3cccc4cccc1c34)C2	?	-3%	4%	10%	13µM*	11%[114 µM]	/	-6%
Cc1ccc(NS(=O)(=O)c2cc3c(cc2Cl)NC(=O)C3)cc1C	/	/	/	0%	/	/	/	/
CCc1sc(C(C2C(=O)CC(C)(C)CC2=O)C2C(=O)CC(C)(C)CC2=O)cc1[N+](=O)[O-]	-7%	-3%	-4%	0%	3.2µM*	/	/	-12%
O=C1CSC(=S)N1c1cccnc1	6%	15%	-5%	5%	32µM*	/	/	-2%
Cc1ccc(NC(=O)c2cccc(OCc3c(C)noc3C)c2)cc1	-7%	-3%	-8%	4%	i	/	/	/
CCOC(=O)c1cccc(NC(=O)CC2C(=O)N(c3ccc(C)cc3)C(=O)N2Cc2cccc(OC)c2)c1 (configuration not stated)	/	-10%	-11%	8%	/	/	/	/
O=C1[C@@H]2[C@H]3CC[C@H](C3)[C@@H]2C(=O)N1O	?	-1%	3%	/	3%	/	/	/
CC1(OC(=O)c2cnc3ccccc3n2)C(=O)C=C2C=C(C3CC3)OC=C2C1=O (configuration not stated)	-4%	/	-1%	1%	13µM*	/	/	-27%
CCCCCCCCCCCCCCCCCCc1ccc(C(=O)/C=C/C(=O)O)cc1	?	-4%	/	-9%	?	/	/	/
Cc1ccc(CNS(=O)(=O)c2ccc3c(c2)CCN3C(=O)CCCC(=O)O)cc1	-11%	-11%	2%	5%	i	14%	-8%	/
Cc1cccc(OC2=NS(=O)(=O)c3ccccc32)c1	/	/	/	2%	/	/	/	/
COC(=O)c1c(OC)cc2c(c1C)Oc1c(Cl)c(O)c(Cl)c(C)c1C(=O)O2	0%	?	-15%	16%[56.1 µM]	-11%	/	/	/
COc1ccc(CC(=O)Nc2ccc(C(=O)Nc3ccccc3C(=O)O)cc2)cc1OC	1%	4%	-9%	0%	-1%	15%	-12%	/
CCOC(=O)c1c(NC(=O)/C=C\C(=O)O)sc(C)c1-c1ccccc1	-1%	-1%	-1%	6%	i	/	/	/
COC(=O)CCC(=O)OC1(C)C(=O)C2=COC(c3ccc(OC)cc3)=CC2=C(Br)C1=O (configuration not stated)	?	-5%	0%	-6%	?	/	/	56µM*
O=C(NCC1CCCO1)c1onc(CSc2cccc3ccccc23)c1C(=O)O (configuration not stated)	-1%	-26%	-1%	2%	-10%	5%	2%	/
COC(=O)NC(/C(C(=O)OC)=C(\C)NCc1ccccc1)c1cccc(F)c1 (configuration not stated)	?	/	0%[12.4 µM]	4%[21 µM]	1%[11.5 µM]	/	/	/
Cc1c(C(=O)NCc2cccc(Cl)c2)sc2nc[nH]c(=O)c12	/	4%	-20%	7%	/	/	/	/
CC1CCN(Cc2c(O)ccc3c2O/C(=C\c2ccco2)C3=O)CC1	3%	-29%	-1%	-3%	-2%	/	/	/
CCc1ccc(N2C(=O)CN(Cc3sccc3C)C2=S)cc1	-1%	-14%	-12%	3%	1.6µM*	-11%[114 µM]	9%[91.9 µM]	-18%
O=C(COc1ccccc1)Nc1nnc(SCc2cc(=O)n3cc(Cl)ccc3n2)s1	/	-4%	-2%	3%	/	/	/	/
N#CCCn1c(=O)c(-c2cccs2)nc2cnc(Nc3ccccc3)nc21	-2%	-2%	3%	/	i	/	/	/
Cc1ccc(Nc2nc(Nc3ccc(Cl)cc3)nc(N3CCOCC3)n2)cc1	/	/	/	-2%	/	-15%[69.1 µM]	/	/
O=C1[C@@H]2[C@H]3[C@H](O)[C@H](O)C/C(=N/OC[C@@H](O)COCc4ccco4)[C@H]3CC[C@H]2C(=O)N1c1ccc(F)cc1F	?	/	0%[12.4 µM]	5%[21 µM]	19%[11.5 µM]	/	/	/
CC(=O)c1cccc(NC(=O)Nc2sc3nc4n(c(=O)c3c2C)CCC(C)CC4)c1 (configuration not stated)	/	0%	-7%	0%	/	/	/	/
SMILES	APEX1 inh	KAT2A inh	BLM inh	TDP1 inh	RECQ1 inh-1	RECQ1 inh conf	RECQ1 ADP FP	RECQ1 inh-2
Cc1ccc(Nc2nnc(SCC(=O)NC(Cc3c[nH]c4ccccc34)C(=O)O)s2)cc1 (configuration not stated)	-4%	-1%	-2%	-2%	i	-3%	13%	/
CCc1nnc(NC(=O)CSc2nccn2Cc2ccc(Cl)cc2)s1	/	-3%	-9%	8%	/	/	/	/
O=C(C1CC1)N1CCN=C1SCc1cccc(F)c1	6%	1%	3%	5%	?	/	/	?
O=C(Cn1c(=O)n(Cc2ccco2)c(=O)c2c3c(sc21)CCCC3)Nc1ccccc1	-3%	-8%	-14%	2%	-14%	/	/	/
COc1ccc(C(=O)Nc2nc3c(s2)Cc2cc(OC)ccc2-3)cc1	?	-3%	?	2%	17%	/	/	/
O=C(Cn1nc(C(=O)O)c2ccccc2c1=O)Nc1nc(-c2ccccc2)cs1	-4%	-1%	-9%	-5%	i	2%	7%	/
O=C(N/N=C/c1ccc[nH]1)c1ccc(O)cc1	-3%	1%	-6%	12%	i	/	/	/
CCCSC1=N/C(=C\c2ccc([N+](=O)[O-])o2)C(=O)S1	22µM*	?	4%	?	13µM*	-5%[114 µM]	/	?
Clc1ccccc1N1CCN(c2ncnc3nc[nH]c23)CC1	-1%	-3%	-1%	3%	28µM*	/	/	?
O=C(C[C@@H]1C/C=C\C[C@@H](Cc2ccc(F)cc2)C(=O)OC[C@@H](Cc2c[nH]c3ccccc23)NC1=O)NCCO	-16%	-1%	/	2%	/	/	/	/
